PubChem BioAssay
Active and inactive are the calls of the source.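 How the source made its calls: active means mean inhibition above 46.5%, the solvent-only control mean plus 3 SD; inactive means the rest.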

target: Nuclear receptor coactivator 2 (Homo sapiens) (UniProt Q15596); assay: inhibition of GAL4-SRC2 driven luciferase expression – cell-based, luminescence, HEK293, triplicate, confirmation (AID 652008); conditions: HEK293 GAL4-SRC2 luciferase reporter, at 8.9 µM, stronger effect = higher value;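 further: 0% = DMSO-treated cells and 100% = Gossypol at 36 µM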
Sequence (Q15596 whole entry, looked up, the tested form may be a part): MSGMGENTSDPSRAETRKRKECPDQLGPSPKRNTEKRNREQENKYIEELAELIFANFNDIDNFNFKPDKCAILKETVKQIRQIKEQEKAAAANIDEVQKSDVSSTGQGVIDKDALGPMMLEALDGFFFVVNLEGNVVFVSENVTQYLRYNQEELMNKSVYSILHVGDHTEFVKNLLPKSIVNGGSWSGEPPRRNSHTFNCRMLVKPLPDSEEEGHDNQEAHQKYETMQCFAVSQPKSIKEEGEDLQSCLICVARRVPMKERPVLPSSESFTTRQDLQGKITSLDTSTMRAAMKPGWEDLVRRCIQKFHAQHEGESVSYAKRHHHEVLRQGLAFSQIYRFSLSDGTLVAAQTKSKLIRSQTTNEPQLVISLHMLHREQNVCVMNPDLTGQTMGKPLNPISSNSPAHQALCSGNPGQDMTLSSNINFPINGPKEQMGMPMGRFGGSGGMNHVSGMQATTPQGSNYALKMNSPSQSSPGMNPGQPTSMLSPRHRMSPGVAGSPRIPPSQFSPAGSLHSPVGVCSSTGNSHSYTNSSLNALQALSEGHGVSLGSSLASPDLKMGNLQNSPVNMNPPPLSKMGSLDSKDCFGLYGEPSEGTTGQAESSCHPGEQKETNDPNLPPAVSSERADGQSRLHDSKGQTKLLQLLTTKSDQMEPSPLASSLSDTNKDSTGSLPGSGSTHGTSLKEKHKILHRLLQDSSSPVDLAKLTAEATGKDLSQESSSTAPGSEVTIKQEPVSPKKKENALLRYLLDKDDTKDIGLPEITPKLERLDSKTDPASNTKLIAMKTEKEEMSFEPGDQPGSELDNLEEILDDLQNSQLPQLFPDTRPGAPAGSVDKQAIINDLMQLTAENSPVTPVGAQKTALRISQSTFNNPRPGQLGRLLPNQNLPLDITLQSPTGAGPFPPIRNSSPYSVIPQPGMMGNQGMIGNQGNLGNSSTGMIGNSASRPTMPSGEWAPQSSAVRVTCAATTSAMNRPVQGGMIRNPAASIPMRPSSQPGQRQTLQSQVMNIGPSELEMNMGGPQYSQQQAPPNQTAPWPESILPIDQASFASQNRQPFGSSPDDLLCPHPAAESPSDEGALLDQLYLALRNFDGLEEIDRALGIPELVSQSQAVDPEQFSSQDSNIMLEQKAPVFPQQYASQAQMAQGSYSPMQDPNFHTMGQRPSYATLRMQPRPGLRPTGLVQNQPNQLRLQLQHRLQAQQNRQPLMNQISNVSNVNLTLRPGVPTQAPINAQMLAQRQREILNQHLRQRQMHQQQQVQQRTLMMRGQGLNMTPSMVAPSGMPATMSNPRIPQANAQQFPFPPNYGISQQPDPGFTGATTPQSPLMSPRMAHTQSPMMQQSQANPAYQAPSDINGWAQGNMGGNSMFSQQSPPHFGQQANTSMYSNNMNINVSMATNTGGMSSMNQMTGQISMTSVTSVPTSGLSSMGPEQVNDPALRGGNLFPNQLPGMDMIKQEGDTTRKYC

inhibition, active:
Cc1cc(C(=O)CN2C(=O)c3ccccc3S2(=O)=O)c(C)n1-c1ccccc1 55.4%

inhibition, inactive:
CCN(CC)Cc1nc2c(c(=O)[nH]1)C(CC)(CC)Cc1ccccc1-2 6.86%
CC(=O)Nc1cc(-c2ccc(C(=O)NC3CC3)cc2)cn2c(-c3cccc(C(F)(F)F)c3)cnc12 -1.25%
COc1ccc(O)c(/C=N/NC(=O)c2ccc(CSc3nc(C)cc(C)n3)cc2)c1 26.4%
COc1cccc(-c2nc(-c3ccccn3)no2)c1 24.9%
COc1ccccc1NS(=O)(=O)c1ccc(C)c(C(=O)NC2CCN(Cc3ccccc3)CC2)c1 36.4%
COc1ccccc1C(C)NC(=O)C1CCN(S(=O)(=O)c2cccs2)CC1 (stereo not given) 6.18%
CNc1ccccc1C(=O)OC(C)C(=O)Nc1ccc(Cl)cn1 (stereo not given) 20.9%
CCCSc1nnc(Sc2nnnn2-c2ccccc2)s1 16.8%
CCNC(=O)NC(=O)COC(=O)CCCSc1nc2ccccc2s1 24.9%
O=C(O)c1ccccc1C(=O)Nc1ccc(Oc2ccc3ccccc3c2)cc1 28%
COc1cccc(NC(=O)Nc2nnc(CC(=O)NCc3ccccc3)s2)c1 24.5%
CC1CN(C(=O)CCC(=O)N2CCN(c3cccc(C(F)(F)F)c3)CC2)c2ccccc2O1 (stereo not given) 23.5%
Cc1ccc(C2CC(c3cccs3)=NN2C(=O)CCl)cc1 (stereo not given) 38.9%
Cc1nc(=O)c(-c2ccccc2)c(C)n1-c1ccccc1Cl -36.8%
